From PubChem BioAssay
Dicer inh – human Dicer pre-microRNA cleavage inhibition | cat-ELCCA pre-miR-21 Dicer processing, chemiluminescence; stronger effect = higher value | 6% of 47,000 active | z-score at 25 µM | AID 1347074; in the data active means z-score above about 3, passing the limit was not always enough;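 further: plate controls were vehicle for no effect and no enzyme for full effect; higher signal means more uncleaved substrate so more Dicer inhibition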
Numbers without * were called inactive. The entries come from a sample that favours hits as a whole.

SMILES | Dicer inh
COC(=O)C1=C(C)NC2=C(C(=O)c3ccccc32)C1c1ccc(OCc2ccccc2F)c(OC)c1 (stereo unspecified) | -2.06
O=S(=O)(Nc1nc(-c2ccc(F)c(F)c2)cs1)c1cccs1 | -1.34
Nc1nnc(SCC(=O)Nc2ccc(F)c(F)c2F)s1 | -0.64
CCCOC(=O)C(CC)Oc1ccc2c(=O)c(Oc3ccc(OC)cc3)coc2c1 (stereo unspecified) | -0.43
COc1ccc(-c2cc(OC(=O)c3ccc(Cl)cc3)c3c(C)oc(C)c3c(=O)c2)cc1 | 1.73
CC1=CS(=O)(=O)c2ccc(Cl)cc21 | 4.26*
N#C/C(=N\OS(=O)(=O)c1ccc(Cl)cc1)S(=O)(=O)c1cccs1 | -0.56
O=C(Nc1nc2c(-c3ccccc3)c(C(F)(F)F)sc2s1)c1ccc(Cl)cc1 | 0.43
CCOC(=O)c1c(NC(=O)Nc2cccc(Cl)c2)sc2c1CCC(C)C2 (stereo unspecified) | -0.47
C#CCN=C(NS(=O)(=O)c1c(C)noc1C)SC | 0.44
Cc1onc(-c2c(Cl)cccc2Cl)c1NC(=O)OCCOc1ccc(Cl)cc1Cl | -0.91
Cc1ccnc(NS(=O)(=O)c2ccc(N3C(=O)C4CCCCC4C3=O)cc2)n1 (stereo unspecified) | 8.06*
O=C(O)C1=C(C(=O)Nc2ccccc2)CCCC1 | 0.14
COc1ccc(C(=O)CSc2nc(O)cc(=O)[nH]2)cc1 | -2.58
CCc1c(O)c2ccccc2n(C)c1=O | -0.16
Cc1sc2nc(SCC(=O)NCc3ccccn3)[nH]c(=O)c2c1C | 1.27
CC(=O)NC(Nc1ccc(C)cc1)(C(F)(F)F)C(F)(F)F | -0.8
CC(C)CSc1nnc2[nH]c(=O)cc(N)n12 | 2.42
O=C1NS(=O)(=O)c2ccccc2S(=O)(=O)c2ccccc21 | 1.05
COC(=O)C1=C(C(=O)c2ccccc2)C(c2ccccc2OC)n2nnnc2N1 (stereo unspecified) | 0.01
CC(C)(C)C(=O)Nc1cccc(F)c1C(=O)O | -0.17
Cc1sc2nc(C)n(/N=C/c3ccc4c(c3)OCO4)c(=O)c2c1C | 6.39*
N/C(=N\OC(=O)Nc1ccc(Cl)cc1)c1nccnc1Sc1ccc(Cl)cc1 | 2.63
COC(=O)c1cnc(Sc2c(Cl)cccc2Cl)c([N+](=O)[O-])c1 | -0.54
Fc1cccc(CN2CCN(Cc3cccc4ccccc34)CC2)c1 | 0.8
SMILES | Dicer inh
CCCN(CCC)C(=O)C1Sc2nnc(C)n2NC1c1ccc(C)cc1 (stereo unspecified) | -0.18
Brc1ccc2c(c1)C1CC(c3ccco3)=NN1C(c1ccccc1)O2 (stereo unspecified) | 5.71*
CS(=O)(=NS(=O)(=O)c1ccccc1C(F)(F)F)c1ccc(Cl)cc1 (stereo unspecified) | -0.05
O=C(Oc1cccc2cccnc12)c1ccccc1Br | -0.83
COc1cccc(-c2nc(-c3ccc(Cl)cc3)no2)c1OC | 0.41
O=C(c1cccnc1)N1CCN(C(=O)c2ccco2)CC1 | 4.65*
Nc1c(C(=O)N/N=C/c2ccc(Cl)cc2)sc2nnc(-c3ccccc3)c(-c3ccccc3)c12 | 1
Cc1ccc(C)n1-c1ccc(C2(O)CCSc3ccc(F)cc32)cc1 (stereo unspecified) | 4.03*
CN(S(=O)(=O)c1ccc(F)cc1)S(=O)(=O)c1ccc(Cl)cc1 | -1.35
CCCC1=C(C(=O)OCC)C(c2ccccc2)n2c(nc3ccccc32)N1 (stereo unspecified) | -0.46
O=C(OCc1ccccc1Br)c1cc([N+](=O)[O-])cc2c1-c1ccc([N+](=O)[O-])cc1/C2=N\O | -1.6
COc1ccccc1OCCSc1nc(C)cc(=O)[nH]1 | 22
O=[N+]([O-])c1cccc(Cl)c1Oc1ccc(S(=O)(=O)Oc2ccc(Cl)cc2)cc1 | -0.53
COCCOC(=O)C1=C(C)NC2=C(C(=O)CCC2)C1c1ccccc1OC(C)C (stereo unspecified) | -0.24
N#CC1=C(c2ccc(Cl)cc2)Sc2ccccc2NC1=O | -0.31
CCOC(=O)c1sc(SC)c(C(C)O)c1C (stereo unspecified) | 3.94*
COc1cccc(-n2c(N)c(C#N)c3nc4ccccc4nc32)c1 | 2.79
Cc1nnc(N2C(=O)C(=O)/C(=C(/O)c3ccc(F)cc3)C2c2cccc(Oc3ccccc3)c2)s1 (stereo unspecified) | 1.58
CS(=NC(=O)c1cccc(Cl)c1)c1ccc(OC(=O)c2ccc(Cl)cc2)cc1 (stereo unspecified) | -1.22
CSc1ccc(C2Nc3c(C)cccc3-c3cc(C)nn32)cc1 (stereo unspecified) | 3.93*
CCOC(=O)N1CCc2c(sc3c2C(=O)NC(c2cc4c(cc2Cl)OCO4)N3)C1 (stereo unspecified) | 0.78
CCN(CC)C(=O)c1cc2sccc2s1 | 3.09*
O=S(=O)(c1cccc(C(F)(F)F)c1)N1CCCC1 | -1.88
COc1ccccc1N1C(=O)C2C(c3ccc(Cl)cc3)OC3(C(=O)c4ccccc4C3=O)C2C1=O (stereo unspecified) | 0.68
CC1(C)NC(C(=O)O)C(C)(C)S1 (stereo unspecified) | 0.14
SMILES | Dicer inh
COC(=O)CSc1nnc2n(-c3ccc(OC)cc3)c(=O)c3c4c(sc3n12)COC(C)(C)C4 | 1.97
O=C(O)CC1=C(c2ccccc2)CCC1=O | -2.15
NNC(=S)Nc1cccc(Cl)c1 | 2.86
CS(=O)(=NS(=O)(=O)c1cc(Cl)ccc1Cl)c1ccc(Cl)cc1 (stereo unspecified) | 4.06*
Cc1nn(-c2ccccc2)c2nc3ccccc3c(N3CCOCC3)c12 | -1
OC(CNC1CCCCC1)Cn1c2ccccc2c2ccccc21 (stereo unspecified) | -0.84
COc1ccc(Nc2ccnc3ccccc23)cc1 | 3.59*
CCCN1CNc2c(c(=O)n(C)c(=O)n2C)C1 | 0.77
O=C(NCCCN1CCN(Cc2c(F)cccc2Cl)CC1)c1cn2cc(C(F)(F)F)cc(Cl)c2n1 | -0.04
CN1CCc2c(sc3[nH]c(=S)n(-c4ccccc4)c(=O)c23)C1 | -0.72
Cc1cc(Cc2cccs2)c(=O)[nH]n1 | 1.37
CCc1nnc2sc(-c3ccc(N)cc3)nn12 | 3.38*
COc1ccc(Br)c(C(=O)/C(C#N)=C/c2cccs2)c1 | 0.78
Cc1ccc2c(c1)-c1cc(C)nn1C(c1ccc(C(=O)O)cc1)N2 (stereo unspecified) | 2.48
C/C(=N\NC(=S)Nc1ccc(F)cc1)c1ccco1 | 0.88
O=C(Nc1ccccc1)Oc1cccc(F)c1OC(=O)Nc1ccccc1 | 3.43*
Cc1ccc(C2C3=C(CC(c4ccc(Cl)cc4)CC3=O)Nc3ncnn32)cc1 (stereo unspecified) | 0.34
CN(CCc1ccccn1)Cc1cccc(F)c1 | 3.47*
CC(C)NC(=O)CSc1nc(-c2ccc(F)cc2)cc(C(F)(F)F)n1 | 0.87
Cc1nn(-c2ccccc2)nc1C(=O)Nc1nncs1 | -8.2
COc1ccc(Br)cc1CN1CCN(Cc2cccnc2)CC1 | 2.21
FC(F)(F)c1ccc(CSc2ncc(C(F)(F)F)cc2C(F)(F)F)cc1 | -1.12
CCC(C)NC(=O)c1cnn2c1NC(c1ccc(Br)cc1)CC2C(F)(F)F (stereo unspecified) | 1.15
CCOC(=O)CSc1sc(C(=O)OCC)c(-c2ccc(Cl)cc2)c1C#N | -2.05
O=C(OCc1ccc(Cl)cc1)c1cnc(NNC(=O)C(F)(F)F)nc1C(F)(F)F | 3.4*
Cc1c(C(=O)N(Cc2ccccc2)C2CCS(=O)(=O)C2)oc2ccccc12 (stereo unspecified) | 1.09
Cc1ccc2c(C)nc(Nc3nc4c(c(=O)[nH]3)CCCC4)nc2c1 | 0.79
CSc1nnc(Nc2ccccc2)n1-c1ccccc1 | 1.35
COc1cc(CNCc2cccnc2)cc(Cl)c1OCc1cccs1 | -0.35
Nc1ccc(-c2nc3c(ccc4ccccc43)[nH]2)cc1 | 23*
